# Data from PubChem BioAssay (Tox21).
# Several values for one entry are separate records, joined by “and”; a condition that tells them apart may be missing. Identical values can stand only once. Records with an inconclusive call do not appear. Entries that show only a call come without a potency. The source holds several records for some structures; these can differ, active in one and inactive in another. Activity calls are given as the source filed them. Unless noted, the call rests on the fitted dose curve.
# Assays:
# [1] = Nuclear factor erythroid 2-related factor 2/antioxidant responsive element (Nrf2/ARE) small molecule agonists: qHTS cell viability counter screen in human keratinocytes (AID 1919968; active means well fitted curve in the direction sought with a large enough effect in the repeat runs; an effect the other way counts as inactive or inconclusive; further: nearly all actives have a fitted effect of over 55% in size); conditions: KeratinoSens HaCaT ARE cells viability, CellTiter-Fluor, 24 h; series mostly up to 92.4 µM
# Procedure, shortened: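 Viability counter-screen: KeratinoSens reporter cells, DMSO-delivered compounds, 23 h at 37 C, CellTiter-Fluor fluorescence.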
# [2] = Nuclear factor erythroid 2-related factor 2/antioxidant responsive element (Nrf2/ARE) small molecule agonists: luciferase reporter gene qHTS assay in human keratinocytes (AID 1919969); conditions: KeratinoSens HaCaT ARE-luciferase, luminescence, 24 h; series mostly up to 92.4 µM; further: nearly all actives have a fitted effect of over 35% in size; further: potency means the concentration at half of the fitted maximal effect
# [3] = target: Gonadotropin-releasing hormone receptor (Homo sapiens) (UniProt P30968); test: Human gonadotropin-releasing hormone receptor (GnRHR) small molecule agonists, calcium flux assay in GnRHR-HEK293 cells (AID 1920063); conditions: calcium flux fluorescence, agonist mode; series mostly up to 57.6 µM; further: nearly all actives have a fitted effect of over 35% in size
# Chain of Gonadotropin-releasing hormone receptor (Homo sapiens) (P30968 whole entry, looked up): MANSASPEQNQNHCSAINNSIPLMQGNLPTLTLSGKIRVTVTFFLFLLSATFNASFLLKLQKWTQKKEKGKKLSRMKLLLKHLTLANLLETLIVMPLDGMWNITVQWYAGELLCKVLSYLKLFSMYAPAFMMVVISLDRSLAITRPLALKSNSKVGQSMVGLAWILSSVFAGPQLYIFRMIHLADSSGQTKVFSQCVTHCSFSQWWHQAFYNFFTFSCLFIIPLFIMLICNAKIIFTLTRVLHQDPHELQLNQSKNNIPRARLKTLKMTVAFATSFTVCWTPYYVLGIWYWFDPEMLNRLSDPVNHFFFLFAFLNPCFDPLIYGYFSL
# Procedure, shortened: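 Tox21-format agonist screen using human GnRHR-expressing HEK293 cells and a fluorescent calcium dye; kinetic 3-min fluorescence reading after compound addition, 15-point concentration series run in triplicate.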
# [4] = target: KiSS-1 receptor (Homo sapiens) (UniProt Q969F8); test: Human kisspeptin (KISS1R) small molecule agonists, calcium flux assay in KISS1R-HEK293 cells (AID 1920064; active means well fitted curve in the direction sought with a large enough effect in the repeat runs; an effect the other way counts as inactive or inconclusive); conditions: KISS1R-HEK293, calcium flux fluorescence, agonist; series mostly up to 76.8 µM
# Chain of KiSS-1 receptor (Homo sapiens) (Q969F8 whole entry, looked up): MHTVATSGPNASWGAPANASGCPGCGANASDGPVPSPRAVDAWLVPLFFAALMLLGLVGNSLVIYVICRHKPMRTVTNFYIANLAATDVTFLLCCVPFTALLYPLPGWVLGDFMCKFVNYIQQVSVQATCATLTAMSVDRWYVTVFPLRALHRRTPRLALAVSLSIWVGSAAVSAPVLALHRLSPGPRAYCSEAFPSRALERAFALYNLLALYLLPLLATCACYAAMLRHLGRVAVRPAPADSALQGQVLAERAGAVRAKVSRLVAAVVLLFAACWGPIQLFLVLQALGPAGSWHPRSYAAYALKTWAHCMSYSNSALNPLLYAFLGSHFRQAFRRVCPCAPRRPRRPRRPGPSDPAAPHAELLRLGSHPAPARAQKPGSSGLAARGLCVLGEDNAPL
# Procedure, shortened: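 Intracellular calcium mobilization in KISS1R-HEK293 cells was recorded by fluorescence (Ex/Em 480/540) for 3 min following compound addition to cells pre-loaded 1 h with calcium dye.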
# [5] = G protein-coupled receptor (GPCR) small molecule agonists, calcium flux assay: HEK293 wild type cell line counter screen (AID 1920065); conditions: HEK293 WT calcium flux, fluorescence, agonist mode; series mostly up to 57.6 µM
# Procedure, shortened: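 In this agonist-mode screen, ATP is the positive control and DMSO the vehicle. Cells grow 18 h before a 1 h dye incubation at 37 C; signal is taken at Ex/Em 480/540 over 3 min.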
# [6] = p53 small molecule agonists, cell-based qHTS assay with human liver microsomes (AID 1963577); conditions: HCT-116 p53RE-bla with human liver microsomes, ratio, 16 h; series mostly up to 66 µM;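 further: p53 response element beta-lactamase reporter cells with liver microsomes plus NADPH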
# Procedure, shortened: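 Steps: plate p53RE-bla cells, incubate 5 h at 37 C; add compound in DMSO; add microsomes (0.5 mg/mL final) and NADPH (0.5 mg/mL final); incubate 16 h at 37 C; add LiveBLAzer, 2 h RT; read fluorescence.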
# [7] = p53 small molecule agonists, cell-based qHTS assay with rat liver microsomes (AID 1963578); conditions: HCT-116 p53RE-bla, beta-lactamase ratio, 16 h; series mostly up to 66 µM
# Procedure, shortened: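 Metabolic activation is supplied by rat liver microsomes with NADPH (each 0.5 mg/mL final). p53RE-bla cells incubate with compound 16 h at 37 C; reporter activity is measured by LiveBLAzer fluorescence.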
# [8] = p53 small molecule agonists, cell-based qHTS assay with human liver microsomes: qHTS cell viability counter screen (AID 1963579); conditions: p53RE-bla HCT-116 viability, ATP luminescence, 16 h, HLM; series mostly up to 66 µM; further: nearly all actives have a fitted effect of over 45% in size
# Procedure, shortened: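 After the 460/530 nm beta-lactamase read, CellTiter-Glo was added to the same wells and luminescence measured after 30 min at room temperature, giving viability of p53RE-bla cells treated 16 h with compounds plus microsomes and NADPH.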
# [9] = p53 small molecule agonists, cell-based qHTS assay with rat liver microsomes: qHTS cell viability counter screen (AID 1963580); conditions: p53RE-bla HCT-116 + rat microsomes, ATP viability, 16 h; series mostly up to 66 µM; further: nearly all actives have a fitted effect of over 45% in size
# Procedure, shortened: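 In HCT-116 cells carrying a p53 response element-bla reporter, compounds were metabolically activated in situ by rat liver microsomes with NADPH over 16 h. Cell ATP content then served as the cytotoxicity measure.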
# [10] = p53 small molecule agonists, cell-based qHTS assay: qHTS cell viability counter screen (AID 1963581); conditions: p53RE-bla HCT-116 viability, ATP luminescence, 16 h; series mostly up to 66 µM; further: nearly all actives have a fitted effect of over 45% in size
# Procedure, shortened: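 Compounds are pinned onto HCT-116 p53RE-bla cells and left 16 h at 37 C. Following the reporter FRET read, ATP is quantified by CellTiter-Glo luminescence after 30 min at room temperature.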
# [11] = p53 small molecule agonists, cell-based qHTS assay (AID 1963582; active means well fitted activation curve with a large enough effect in the signal ratio in the repeat runs, not every such curve was filed as active; the % refers to the signal ratio); conditions: HCT-116 p53RE-bla reporter, beta-lactamase FRET ratio, 16 h; series mostly up to 66 µM
# Procedure, shortened: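 Agonist activity was scored from beta-lactamase FRET fluorescence in p53RE-bla cells treated 16 h at 37 C with compounds in DMSO, substrate incubation being 2 h at room temperature.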
# [12] = target: 5-hydroxytryptamine receptor 2A (Homo sapiens) (UniProt P28223); test: 5-hydroxytryptamine receptor 2A (HTR2A) small molecule antagonists, cell-based qHTS assay (AID 1963586); conditions: HTR2A-CHO cells, DOI-induced calcium flux, fluorescence; series mostly up to 61.5 µM; further: nearly all actives have a fitted effect of over 45% in size
# Chain of 5-hydroxytryptamine receptor 2A (Homo sapiens) (P28223 whole entry, looked up): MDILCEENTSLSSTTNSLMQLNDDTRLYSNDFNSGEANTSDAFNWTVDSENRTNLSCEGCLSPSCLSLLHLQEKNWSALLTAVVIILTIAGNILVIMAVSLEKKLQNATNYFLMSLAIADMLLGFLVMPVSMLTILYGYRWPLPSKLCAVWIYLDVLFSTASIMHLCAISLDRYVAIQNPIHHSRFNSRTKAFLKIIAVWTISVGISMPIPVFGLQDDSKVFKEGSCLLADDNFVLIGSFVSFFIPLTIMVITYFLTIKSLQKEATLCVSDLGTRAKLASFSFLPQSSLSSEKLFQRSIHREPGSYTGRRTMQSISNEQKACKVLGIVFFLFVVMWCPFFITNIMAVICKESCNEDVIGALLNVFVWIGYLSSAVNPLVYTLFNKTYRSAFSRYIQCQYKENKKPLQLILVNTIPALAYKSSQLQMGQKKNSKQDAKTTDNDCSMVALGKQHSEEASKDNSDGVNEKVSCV
# Procedure, shortened: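 Antagonist-mode intracellular calcium assay: DOI (4 nM) added after 5 min compound pre-incubation at room temperature to dye-loaded HTR2A-CHO cells. Fluorescence followed for 3 min, sampled every second.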
# [13] = target: 5-hydroxytryptamine receptor 2A (Homo sapiens) (UniProt P28223); test: 5-hydroxytryptamine receptor 2A (HTR2A) small molecule agonists, cell-based qHTS assay (AID 1963587); conditions: HTR2A-CHO cells, calcium flux fluorescence, agonist mode; series mostly up to 76.8 µM; further: nearly all actives have a fitted effect of over 30% in size; further: potency means the concentration at half of the fitted maximal effect
# Procedure, shortened: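 HTR2A-CHO cells, plated 18 h at 37 C/5% CO2, dye-loaded 1 h at 37 C; compounds in DMSO added by pin tool (agonist mode). Intracellular calcium flux read as kinetic fluorescence on FDSS over 2 min at 1 s intervals.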
# [14] = target: Muscarinic acetylcholine receptor M1 (Homo sapiens) (UniProt P11229); test: Cholinergic receptor muscarinic 1 (CHRM1) small molecule antagonists, cell-based qHTS assay (AID 1963588); conditions: CHRM1-CHO antagonist mode, calcium flux fluorescence; series mostly up to 61.5 µM; further: nearly all actives have a fitted effect of over 40% in size
# Chain of Muscarinic acetylcholine receptor M1 (Homo sapiens) (P11229 whole entry, looked up): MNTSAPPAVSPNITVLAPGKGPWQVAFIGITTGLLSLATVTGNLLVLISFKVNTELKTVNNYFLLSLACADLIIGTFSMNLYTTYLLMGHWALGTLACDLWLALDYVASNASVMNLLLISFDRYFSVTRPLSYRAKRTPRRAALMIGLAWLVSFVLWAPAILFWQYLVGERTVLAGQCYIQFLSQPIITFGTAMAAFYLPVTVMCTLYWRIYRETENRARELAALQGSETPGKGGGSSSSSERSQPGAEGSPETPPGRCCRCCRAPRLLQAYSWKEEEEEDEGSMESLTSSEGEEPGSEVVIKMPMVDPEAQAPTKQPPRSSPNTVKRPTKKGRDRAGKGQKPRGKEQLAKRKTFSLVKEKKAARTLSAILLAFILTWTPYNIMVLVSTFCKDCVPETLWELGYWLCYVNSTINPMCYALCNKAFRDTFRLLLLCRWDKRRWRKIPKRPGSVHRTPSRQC
# Procedure, shortened: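 CHRM1-CHO calcium-flux assay, antagonist mode. Cells were seeded 18 h, dye-loaded 1 h at 37 C and given compound for 5 min at RT, then acetylcholine was added at 50nM. FDSS fluorescence was read 3 min; 15 concentrations, three runs.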
# [15] = target: Muscarinic acetylcholine receptor M1 (Homo sapiens) (UniProt P11229); test: Cholinergic receptor muscarinic 1 (CHRM1) small molecule agonists, cell-based qHTS assay (AID 1963589); conditions: CHRM1-CHO cells, agonist mode, calcium flux fluorescence; series mostly up to 76.8 µM; further: nearly all actives have a fitted effect of over 35% in size
# Procedure, shortened: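 Stable CHRM1-CHO cells (human receptor) were incubated 18 h, dye-loaded for 1 h at 37 C and exposed to test compounds for agonist activity, with calcium-dependent fluorescence followed kinetically.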
# [16] = cAMP Responsive Elements (CRE) small molecule agonists, cell-based qHTS assay (AID 1963590); conditions: CRE-bla HEK293T, beta-lactamase FRET ratio, 3 h; series mostly up to 92.4 µM
# Procedure, shortened: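 FRET-based beta-lactamase readout (LiveBLAzer B/G, 2 h RT) quantified CRE activation in HEK 293T CRE-bla cells after 3 h treatment with DMSO-dissolved compounds.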
# [17] = cAMP Responsive Elements (CRE) small molecule antagonists, cell-based qHTS assay (AID 1963591; active means well fitted inhibition curve with a large enough effect in the signal ratio in the repeat runs, not every such curve was filed as active; the % refers to the signal ratio); conditions: CRE-bla HEK293T, beta-lactamase FRET ratio; series mostly up to 92.4 µM
# Procedure, shortened: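 qHTS in CRE-bla HEK 293T cells: compound in DMSO, then 0.25 uM NKH477 (final), 3 h at 37 °C/5% CO2; beta-lactamase FRET read-out after 2 h substrate incubation.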
# [18] = target: Beta-2 adrenergic receptor (Homo sapiens) (UniProt P07550); test: Adrenergic beta2 receptor (ADRB2) small molecule antagonists, cell-based qHTS assay (AID 1963592); conditions: CHO-ADRB2 cells, isoproterenol-stimulated cAMP HTRF ratio, 0.5 h; series mostly up to 92.4 µM; further: nearly all actives have a fitted effect of over 50% in size
# Chain of Beta-2 adrenergic receptor (Homo sapiens) (P07550 whole entry, looked up): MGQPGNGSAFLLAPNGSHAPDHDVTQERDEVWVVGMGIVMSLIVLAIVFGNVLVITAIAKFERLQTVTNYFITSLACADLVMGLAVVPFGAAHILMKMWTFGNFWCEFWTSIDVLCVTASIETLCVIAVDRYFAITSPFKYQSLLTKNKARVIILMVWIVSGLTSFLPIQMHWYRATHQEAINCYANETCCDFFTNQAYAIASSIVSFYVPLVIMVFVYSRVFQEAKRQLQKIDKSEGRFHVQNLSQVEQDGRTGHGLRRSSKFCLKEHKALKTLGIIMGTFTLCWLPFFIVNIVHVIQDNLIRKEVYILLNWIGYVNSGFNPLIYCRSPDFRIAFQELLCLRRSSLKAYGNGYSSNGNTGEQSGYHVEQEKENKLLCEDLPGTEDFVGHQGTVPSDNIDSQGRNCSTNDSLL
# Procedure, shortened: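 Cells (CHO, stable ADRB2 overexpression) incubated 18-20hr at 37C; compounds added from DMSO; agonist mix (1nM isoproterenol, 100uM IBMX, 25uM Ro-20-1724) added; 0.5hr RT; d2-cAMP and anti-cAMP-cryptate added; 1hr RT; 665/615 nm read.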
# [19] = target: D(2) dopamine receptor (Homo sapiens) (UniProt P14416); test: Dopamine D2 receptor (DRD2) small molecule agonists, cell-based qHTS assay (AID 1963594); conditions: HEK293-DRD2 cAMP HTRF, agonist mode, 30 min; series mostly up to 92.4 µM; further: nearly all actives have a fitted effect of over 35% in size
# Chain of D(2) dopamine receptor (Homo sapiens) (P14416 whole entry, looked up): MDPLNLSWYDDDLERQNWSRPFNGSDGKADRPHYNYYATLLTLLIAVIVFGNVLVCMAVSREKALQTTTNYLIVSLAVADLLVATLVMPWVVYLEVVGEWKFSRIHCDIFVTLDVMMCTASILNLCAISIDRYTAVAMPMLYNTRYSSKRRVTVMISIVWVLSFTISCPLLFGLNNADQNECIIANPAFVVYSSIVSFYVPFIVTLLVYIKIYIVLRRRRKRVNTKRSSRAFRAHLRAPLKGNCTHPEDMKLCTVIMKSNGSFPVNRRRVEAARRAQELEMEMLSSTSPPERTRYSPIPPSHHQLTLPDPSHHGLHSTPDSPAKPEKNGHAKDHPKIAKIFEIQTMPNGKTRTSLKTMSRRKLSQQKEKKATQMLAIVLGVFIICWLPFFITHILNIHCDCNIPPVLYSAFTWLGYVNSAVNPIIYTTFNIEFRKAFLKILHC
# Procedure, shortened: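 HEK293 cells stably expressing DRD2 were cultured 24 h at 37 C, then given Ro20-1724 (0.1 mM final) and compounds for 10 min at room temperature. NKH477 (200nM) was then added for 30 min. cAMP was read by HTRF.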
# [20] = target: D(2) dopamine receptor (Homo sapiens) (UniProt P14416); test: Dopamine D2 receptor (DRD2) small molecule antagonists, cell-based qHTS assay (AID 1963595; active means well fitted inhibition curve with a large enough effect in the signal ratio in the repeat runs, with a control signal flat; the % refers to the signal ratio); conditions: HEK293-DRD2 cAMP HTRF antagonist mode; series mostly up to 92.4 µM
# Procedure, shortened: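 DRD2-HEK293; 0.1 mM Ro20-1724; cpd 10 min RT; NKH477 200 nM + quinpirole 12 nM, 30 min RT; HTRF cAMP (cAMP-d2/anti-cAMP cryptate), 665/620 nm ratio after 1 h.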
SMILES,Potency [1],Potency [2],Potency [3],Potency [4],Potency [5],Potency [6],Potency [7],Potency [8],Potency [9],Potency [10],Potency [11],Potency [12],Potency [13],Potency [14],Potency [15],Potency [16],Potency [17],Potency [18],Potency [19],Potency [20]
Cc1cc(C)c(N)c(Cl)c1,inactive,inactive,inactive,inactive,inactive,inactive,inactive,inactive,inactive,inactive,inactive,inactive,inactive,inactive,inactive,inactive,inactive,inactive,inactive,inactive
CC1(C)O[C@H]2CC(=O)OC[C@]23[C@H]2CC[C@@]4(C)[C@H](c5ccoc5)OC(=O)[C@H]5O[C@]54[C@]2(C)C(=O)C[C@@H]13,inactive,inactive,inactive,inactive,inactive,inactive,inactive,inactive,inactive,inactive,inactive,inactive,inactive,inactive,inactive,inactive,inactive,inactive,inactive,inactive
C=CC(=O)CCCCC,inactive,inactive,inactive,inactive,inactive,inactive,inactive,inactive,inactive,inactive,inactive,inactive,inactive,inactive,inactive,inactive,inactive,–,inactive,inactive
CC1CC(OC(=O)c2ccccc2O)CC(C)(C)C1 (stereo unspecified),inactive,61.1 µM (active),inactive,inactive,inactive,inactive,inactive,inactive,inactive,inactive,inactive,inactive,inactive,inactive,inactive,inactive,–,inactive,inactive,inactive
Cc1cc(CCC(=O)OCCOCCOCCOC(=O)CCc2cc(C)c(O)c(C(C)(C)C)c2)cc(C(C)(C)C)c1O,inactive,inactive,inactive,inactive,inactive,inactive,inactive,inactive,inactive,inactive,inactive,inactive,inactive,inactive,inactive,inactive,inactive,–,inactive,inactive
O=C1OC(=O)c2c(Cl)c(Cl)c(Cl)c(Cl)c21,inactive,inactive,inactive,inactive,inactive,inactive,inactive,inactive,inactive,inactive,inactive,inactive,inactive,inactive,inactive,inactive,inactive,–,inactive,inactive
CC1(C)[C@H](C(=O)OCc2cccc(Oc3ccccc3)c2)[C@@H]1C=C(Cl)Cl,inactive,inactive,inactive,inactive,inactive,inactive,inactive,inactive,inactive,inactive,inactive,inactive,inactive,inactive,inactive,inactive,inactive,–,inactive,inactive
NCCc1ccc(O)c(O)c1,inactive,inactive,inactive,inactive,inactive,inactive,inactive,inactive,inactive,inactive,inactive,inactive,inactive and 6.01 µM (active),inactive,inactive,inactive,inactive,inactive,–,inactive
C/C(=C1\CCOC(=O)S1)N(C=O)Cc1cnc(C)nc1N,inactive,inactive,inactive,inactive,inactive,inactive,inactive,inactive,inactive,inactive,inactive,inactive,inactive,inactive,inactive,inactive,inactive,–,inactive,inactive
Cc1ccc(C(=O)O)cc1,inactive,inactive,inactive,inactive,inactive,inactive,inactive,inactive,inactive,inactive,inactive,inactive,inactive,inactive,inactive,inactive,inactive,–,inactive,inactive
O=C(O)CC(=O)O,inactive,inactive,inactive,inactive,inactive,inactive,inactive,inactive,inactive,inactive,inactive,inactive,inactive,inactive,inactive,inactive,inactive,inactive,–,inactive
c1ccc2c(c1)CCC2,inactive,13.7 µM (active),inactive,inactive,inactive,inactive,inactive,inactive,inactive,inactive,inactive,inactive,inactive,inactive,inactive,inactive,inactive,–,inactive,inactive
CCOC(/C=C(\C)CCC=C(C)C)OCC,inactive,inactive,inactive,inactive,inactive,inactive,inactive,inactive,inactive,inactive,inactive,inactive,inactive,inactive,inactive,inactive,inactive,–,inactive,inactive
CCCCN(CCO)CCO,inactive,inactive,inactive,inactive,inactive,inactive,inactive,inactive,inactive,inactive,inactive,inactive,inactive,inactive,inactive,inactive,inactive,inactive,–,inactive
COc1ccc2c(c1)CCCC2=O,inactive,inactive,inactive,inactive,inactive,inactive,inactive,inactive,inactive,inactive,inactive,inactive,inactive,inactive,inactive,inactive,–,inactive,inactive,–
